We go through nine compounds from PubChem BioAssay (NCI).

This is part of a sample that, as a whole, favours compounds with a hit. Of some 83,000 tested, about 20% had one in any assay.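 Activity criterion: percent growth below 10, measured after cells in 96-well plates were exposed to a single compound concentration for 48 hours.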 A number with no mark means an inactive call. The source made the active and inactive calls.

Holding throughout (experiment): NCI-60 one-dose screen, 48 h (100 = growth as untreated, 0 = no growth, -100 = all killed)
Conditions in all cases: 10 µM unless noted

Assay [1] relates to SR leukemia.
Assay [2] concerns RPMI-8226 leukemia.
Assay [3] concerns OVCAR-8 ovarian.
Assay [4] deals with OVCAR-5 ovarian.
For assay [5], the system named is OVCAR-4 ovarian.
Assay [6] has as its system SK-OV-3 ovarian.
Assay [7] concerns IGROV1 ovarian.
The test system of assay [8] is OVCAR-3 ovarian.
Assay [9] concerns HS 578T breast.
Assay [10] relates to NCI/ADR-RES ovarian.
Assay [11] has as its system T-47D breast.
Assay [12] has as its system BT-549 breast.
The subject of assay [13] is MDA-MB-435 melanoma.
Assay [14] has as its system SW-620 colon.
The test system of assay [15] is MCF7 breast.
Assay [16] relates to HCT-116 colon.
The subject of assay [17] is HCC-2998 colon.
Assay [18] has as its system KM12 colon.

Regarding `O=C(Cn1cc(CN2CCCCCC2)nn1)Nc1ccc2c(ccn2Cc2ccccc2)c1`, the growth was 36.8% in assay [1]; 64.3% in assay [2]; 98.4% in [3]; 105% in assay [4]; 87% in assay [5]; 82.7% in assay [6]. For the same compound, the growth was 94% in assay [7]; 95.7% in assay [8]; 88.5% in assay [9]; 102% in assay [10]; 69.8% in [11]; 86.9% in assay [12]. The growth was 96.6% in assay [13]; 96.9% in [14]; 90.2% in assay [15]; 95% in [16]; 97.6% in assay [17]; 93.8% in assay [18].

Regarding `CC/C(=C(/c1ccc(Cl)cc1)c1ccc(OCCN2CCCC2)cc1)c1ccc(OC)cc1`, the growth in [1] is -16.1% (active); in [2], 12.2%; in assay [3], 69.4%; in [4], 72.9%; in [5] it was 72.6%; in [6], 101%. Moreover, the growth was 81.8% in assay [7]; 78.7% in [8]; 100% in assay [9]; 66.7% in [10]; 43.7% in [11]; 85.8% in assay [12]. For the same compound, the growth is 73.5% in [13]; 60.2% in assay [14]; 18.5% in assay [15]; 65.9% in assay [16]; 56% in assay [18].

Regarding `Cc1ccc2c(n1)C(=O)c1[nH]c3ccccc3c1C2=O`, the growth in [1] is 39.8%; in assay [2] it was 46.9%; in assay [3] it was 53%; in assay [4], 67.9%; in assay [5], 22.2%; in assay [6], 85.6%. Moreover, the growth is 33.8% in [7]; -5.11% (active) in [8]; 69.2% in assay [9]; 58.6% in assay [10]; 23.2% in assay [11]; 58.5% in assay [12]. Moreover, the growth was -87.6% (active) in [13]; 48.3% in assay [14]; 31.2% in assay [15]; 22% in [16]; 37% in assay [18].

As to `O=[N+]([O-])C1C(c2ccccc2)C12c1ccccc1-c1ccccc12` (centres undefined), the growth is -14.8% (active) in assay [1]; -17.3% (active) in assay [2]; -28% (active) in [3]; 23.9% in [4]; 57.2% in assay [5]; 2.18% (active) in [6]. The growth in [7] is 20.5%; in assay [8], -31.2% (active); in assay [9] it was 38.6%; in [10], -27.4% (active); in assay [11], 57.6%; in [12], -42.3% (active). Moreover, the growth in assay [13] was -23.1% (active); in assay [14], 3.12% (active); in assay [15], 9.88% (active); in assay [16] it was -18.8% (active); in [17], -18.8% (active); in [18] it was 1.09% (active).

As to `Cn1c(=O)c2c(nc(NC3=NS(=O)(=O)c4ccccc43)n2CC(=O)N2CCc3ccccc32)n(C)c1=O`, the growth in assay [1] is 124%; in assay [2], 108%; in assay [3], 98.9%; in assay [4] it was 101%; in assay [5] it was 107%; in assay [6], 101%. Further, the growth in [7] was 94.7%; in assay [8] it was 110%; in assay [9], 97%; in [10], 91.8%; in assay [11], 91.3%; in assay [12] it was 91.7%. Also, the growth in [13] is 101%; in assay [14] it was 95.2%; in assay [15], 103%; in assay [16], 97.9%; in assay [17], 96.9%; in assay [18] it was 107%.

Turning to `Cc1oc(-c2ccc(Cl)cc2)nc1/C=C/C(=O)c1ccccc1`, the growth in assay [1] was 93.7%; in [2] it was 90.9%; in [3], 98.7%; in assay [4], 115%; in [5] it was 79.4%; in [6] it was 100%. Besides, the growth is 93% in assay [7]; 97.5% in assay [8]; 100% in [9]; 104% in [10]; 79.5% in [11]; 84.8% in assay [12]. Besides, the growth in [13] is 103%; in [14] it was 104%; in [15], 49.9%; in assay [16] it was 99.5%; in assay [17], 103%; in assay [18], 100%.

For the compound `Cn1ccc2c3c(ccc21)CC3=O`, the growth is 108% in [1]; 106% in assay [2]; 107% in [3]; 102% in [4]; 119% in [5]; 113% in assay [6]. The growth in assay [7] is 112%; in assay [8], 117%; in [9], 121%; in [10], 115%; in assay [11] it was 105%; in assay [12], 106%. For the same compound, the growth in assay [13] was 106%; in assay [14], 108%; in assay [15] it was 107%; in [16], 101%; in assay [18], 112%.

As for `OCCOCCN(Cc1ccccn1)Cc1cc(I)cc(I)c1O`, the growth in assay [1] was 87.8%; in assay [2] it was 96.9%; in assay [3] it was 85.7%; in assay [4], 92.5%; in assay [5], 93.9%; in [6] it was 107%. For the same compound, the growth was 77.9% in [7]; 90.2% in assay [8]; 109% in [9]; 6.52% (active) in assay [10]; 93.9% in assay [11]; 81.6% in assay [12]. Also, the growth in assay [13] is 102%; in [14], 95.5%; in assay [15], 76%; in [16] it was 73.4%; in assay [17], 111%; in assay [18], 91.3%.

In the case of `CCOC(=O)c1c2c(n3ccc(C)cc13)C(=O)c1ccccc1C2=O`, the growth in assay [1] was 84.8%; in [2], 98%; in [3], 86.1%; in [4] it was 109%; in assay [5] it was 101%; in assay [6] it was 103%. The growth was 78% in [7]; 88.2% in assay [8]; 93.3% in assay [9]; 95% in [10]; 92.7% in [11]; 77.2% in assay [12]. The growth in assay [13] was 108%; in assay [14], 89.2%; in assay [15], 82.5%; in [16], 76.5%; in assay [17] it was 101%; in assay [18], 94.1%.
